A short description of assay [1]: compounds binding Alexa647 anti-His antibody – biochemical, small-molecule microarray, 635 nm fluorescence, artefact control for SMM control protein annotation, primary screen (AID 1128).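 Also: score merges feature fluorescence with signal-to-noise for each printed compound spot.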 The conditions noted are these: higher = more signal.
Assay [2] concerns Human papillomavirus type 1a E7 protein (residues 1-88). The assay is described as follows: HPV1a E7 small-molecule binders, primary screen, biochemical, small-molecule microarray, residues 1-88, 635 nm (AID 1129). The conditions noted are these: small-molecule microarray binding, fluorescence 635 nm; higher = more signal.
Assay [3] addresses Focal adhesion kinase 1 (Homo sapiens) (UniProt Q05397). The assay is described as follows: PTK2 protein binding on printed compound slides – biochemical, small-molecule microarray, 635/667 nm fluorescence, BSA, DTT, primary screen (AID 1130).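 Also: composite of spot emission at 667 nm and signal to noise over triplicate slides.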 Conditions: 635 nm fluorescence, higher = more signal.
In assay [4] the test system is Fibrinogen (Alexa647-labelled). The assay is described as follows: Alexa647-fibrinogen binding to printed small molecules – biochemical, small-molecule microarray, 635/667 nm fluorescence, artefact control for SMM control-protein annotation, profiling panel (AID 1131).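 Also: z-score merges 667 nm fluorescence with per-spot signal-to-noise over triplicate slides.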 The conditions noted are these: fibrinogen-A647 binding fluorescence, higher = more signal.
Assay [5] concerns the target Follistatin (Homo sapiens) (UniProt P19883). The assay is described as follows: FST protein binding to printed compounds – biochemical, small-molecule microarray, 635/667 nm fluorescence, primary screen (AID 1132). The conditions noted are these: 635 nm fluorescence, higher = more signal.
For assay [6], the target named is Fibroblast growth factor 2 (Homo sapiens) (UniProt P09038). The assay is described as follows: basic fibroblast growth factor binding to printed compounds – biochemical, small-molecule microarray, 635/667 nm fluorescence, primary screen (AID 1133). Conditions: FGF2, fluorescence 635/667, higher = more signal.
Fibroblast growth factor 2 (Homo sapiens), sequence (P09038 whole entry, looked up): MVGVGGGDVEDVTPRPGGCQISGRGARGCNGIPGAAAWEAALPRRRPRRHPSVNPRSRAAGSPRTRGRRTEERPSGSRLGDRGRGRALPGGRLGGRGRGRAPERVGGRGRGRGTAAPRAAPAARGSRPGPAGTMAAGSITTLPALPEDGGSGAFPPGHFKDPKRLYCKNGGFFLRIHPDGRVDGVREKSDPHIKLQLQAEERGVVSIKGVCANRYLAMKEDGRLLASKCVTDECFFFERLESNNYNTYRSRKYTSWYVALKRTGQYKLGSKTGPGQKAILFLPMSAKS
The nature of assay [7]: JC-1 mitochondrial potential readout, lung cancer cells – cell-based, A549, JC-1 fluorescence, basal, 24 h, 100 nL, profiling panel (AID 1138).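 Also: A549 lung adenocarcinoma cells under basal conditions with no added stimulus; test concentration not given here.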 The conditions noted are these: higher = more signal.
In the next assay the test system is Lefty1. The assay is described as follows: Lefty1 protein binding to printed compounds – biochemical, small-molecule microarray, 635/667 nm fluorescence, primary screen (AID 1139). The conditions noted are these: fluorescence 635/667, higher = more signal.
For assay [8], the system named is wheat germ agglutinin (Triticum aestivum), Alexa647-labelled. The assay is described as follows: Alexa647-WGA lectin binding to printed small molecules – biochemical, small-molecule microarray, 635/667 nm fluorescence, artefact control for SMM control-protein annotation, profiling panel (AID 1140).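 Also: score merges 667 nm feature emission with signal to noise over triplicate slides.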 Conditions: WGA-A647 binding, 635 nm fluorescence, higher = more signal.

For assay [9], the target named is Luciferin 4-monooxygenase (Photinus pyralis) (UniProt P08659). The assay is described as follows: inhibition of purified Photinus pyralis luciferase – biochemical, luminescence, purified enzyme, 2006 set, primary screen (AID 1141).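 Also: cell-free assay with purified firefly luciferase at 100 ng per well in PBS; test concentration not given here.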 The conditions noted are these: purified firefly luciferase, SteadyGlo luminescence, 30 min; higher = more signal, called active from +8 up or from −8 down.
Luciferin 4-monooxygenase (Photinus pyralis), sequence (P08659 whole entry, looked up): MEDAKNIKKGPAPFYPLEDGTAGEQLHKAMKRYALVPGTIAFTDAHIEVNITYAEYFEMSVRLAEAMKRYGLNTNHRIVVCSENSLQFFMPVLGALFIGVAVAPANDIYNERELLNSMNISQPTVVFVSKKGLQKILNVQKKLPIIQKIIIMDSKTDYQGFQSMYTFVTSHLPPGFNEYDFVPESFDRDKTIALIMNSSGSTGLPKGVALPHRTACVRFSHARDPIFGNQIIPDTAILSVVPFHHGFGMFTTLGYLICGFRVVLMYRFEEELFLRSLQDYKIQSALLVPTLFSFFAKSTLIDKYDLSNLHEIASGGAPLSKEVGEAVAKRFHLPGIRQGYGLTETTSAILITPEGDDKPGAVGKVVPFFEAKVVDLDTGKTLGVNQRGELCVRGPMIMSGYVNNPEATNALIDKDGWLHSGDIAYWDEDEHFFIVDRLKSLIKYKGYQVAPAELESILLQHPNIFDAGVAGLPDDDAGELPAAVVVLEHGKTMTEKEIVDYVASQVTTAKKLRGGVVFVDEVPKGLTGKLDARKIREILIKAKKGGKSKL

Assay [10] concerns Wnt5a (protein binding on small-molecule microarray). The assay is described as follows: small molecules binding Wnt5a protein – biophysical, small-molecule microarray, 635/667 nm fluorescence, primary screen (AID 1142).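 Also: fluorescence read at 667 nm with signal to noise per printed feature.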 Conditions: 635 nm fluorescence, higher = more signal.
Assay [11] is described as follows: ATP-based viability of Huh7 replicon cells – cell-based, CellTiter-Glo luminescence, basal, 48 h, cytotoxicity control for HCV replication inhibitor project, primary screen (AID 1143).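 Also: Huh7 hepatoma cells carrying a hepatitis C replication reporter with no stimulus; test concentration not given here.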 Conditions: higher = more signal, called active from +8 up or from −8 down.
The nature of assay [12]: Pseudomonas biofilm growth suppression – PAO1 strain, BacTiter-Glo luminescence, LB-PBS, primary screen (AID 1144). Conditions: P. aeruginosa PAO1 biofilm, 12 h, higher = more signal.
The nature of assay [13]: basal CRE-LacZ reporter activity in PC12 – cell-based, unstimulated, primary screen (AID 1145). The conditions noted are these: no forskolin, luminescence, 4.5 h, higher = more signal, called active from +8 up or from −8 down.
The nature of assay [14]: forskolin-driven CRE-LacZ activity in PC12 – cell-based, CRE-LacZ reporter, forskolin-stimulated, primary screen (AID 1146).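 Also: PC12 cells with 6xCRE LacZ reporter stimulated by forskolin 10 µM; beta-galactosidase reporter signal reflecting CREB driven transcription.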 The conditions noted are these: luminescence, 4.5 h, higher = more signal, called active from +8 up or from −8 down.
Assay [15] has as its target Streptavidin (Streptomyces avidinii) (UniProt P22629). The assay is described as follows: compounds binding control protein streptavidin – biophysical, small-molecule microarray, 635/667 nm fluorescence, artefact control for SMM compound annotation, primary screen (AID 1147).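 Also: signal reflects streptavidin binding to arrayed compounds as a control protein.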 The conditions noted are these: higher = more signal.
Assay [16] can be described thus: probe aInhba binding on compound microarray – biochemical, small-molecule microarray, 635/667 nm fluorescence, primary screen (AID 1148).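 Also: score merges 667nm spot fluorescence with signal-to-noise for antibody binding to printed compounds.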 The conditions noted are these: higher = more signal.
Assay [17] deals with Torsin-1A (Homo sapiens) (UniProt O14656). The assay is described as follows: TOR1A wild-type binding on microarray – cell lysate, small-molecule microarray, lysate, 635/667 nm, primary screen (AID 1149). Conditions: COS7 hTOR1A-WT lysate, 635 nm fluorescence, higher = more signal.
Torsin-1A (Homo sapiens), sequence (O14656 whole entry, looked up): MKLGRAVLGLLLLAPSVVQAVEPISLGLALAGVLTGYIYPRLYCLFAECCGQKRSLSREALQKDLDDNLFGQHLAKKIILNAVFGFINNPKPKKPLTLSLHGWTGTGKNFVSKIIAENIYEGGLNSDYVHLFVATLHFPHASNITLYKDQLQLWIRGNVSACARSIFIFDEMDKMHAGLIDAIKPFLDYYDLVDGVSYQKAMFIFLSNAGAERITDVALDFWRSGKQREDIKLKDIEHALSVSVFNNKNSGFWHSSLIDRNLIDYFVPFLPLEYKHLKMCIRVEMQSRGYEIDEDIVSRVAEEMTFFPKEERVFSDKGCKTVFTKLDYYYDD
Assay [18] shares this target. The assay is described as follows: torsin A mutant lysate binding on microarrays – cell lysate, small-molecule microarray, COS7 lysate, 635/667 nm fluorescence, primary screen (AID 1150).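 Also: score pools 667 nm emission and signal to noise measuring lysate protein binding.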 The conditions noted are these: COS7 hTOR1A mutant lysate, 635 nm fluorescence, higher = more signal.
Assay [19] has as its system Sonic hedgehog protein (Shh). The assay is described as follows: Sonic hedgehog microarray binding compounds – biochemical, small-molecule microarray, 635/667 nm fluorescence, primary screen (AID 1151).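 Also: Shh protein binding to compounds spotted on small-molecule microarray slides; score combines spot fluorescence intensity with signal-to-noise across triplicate slides.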 Conditions: 635 nm fluorescence, higher = more signal.

Calls of active or inactive are those of the source. Unless noted, no rule for the calls is given here.

Focal adhesion kinase 1 (Homo sapiens), sequence (Q05397 whole entry, looked up): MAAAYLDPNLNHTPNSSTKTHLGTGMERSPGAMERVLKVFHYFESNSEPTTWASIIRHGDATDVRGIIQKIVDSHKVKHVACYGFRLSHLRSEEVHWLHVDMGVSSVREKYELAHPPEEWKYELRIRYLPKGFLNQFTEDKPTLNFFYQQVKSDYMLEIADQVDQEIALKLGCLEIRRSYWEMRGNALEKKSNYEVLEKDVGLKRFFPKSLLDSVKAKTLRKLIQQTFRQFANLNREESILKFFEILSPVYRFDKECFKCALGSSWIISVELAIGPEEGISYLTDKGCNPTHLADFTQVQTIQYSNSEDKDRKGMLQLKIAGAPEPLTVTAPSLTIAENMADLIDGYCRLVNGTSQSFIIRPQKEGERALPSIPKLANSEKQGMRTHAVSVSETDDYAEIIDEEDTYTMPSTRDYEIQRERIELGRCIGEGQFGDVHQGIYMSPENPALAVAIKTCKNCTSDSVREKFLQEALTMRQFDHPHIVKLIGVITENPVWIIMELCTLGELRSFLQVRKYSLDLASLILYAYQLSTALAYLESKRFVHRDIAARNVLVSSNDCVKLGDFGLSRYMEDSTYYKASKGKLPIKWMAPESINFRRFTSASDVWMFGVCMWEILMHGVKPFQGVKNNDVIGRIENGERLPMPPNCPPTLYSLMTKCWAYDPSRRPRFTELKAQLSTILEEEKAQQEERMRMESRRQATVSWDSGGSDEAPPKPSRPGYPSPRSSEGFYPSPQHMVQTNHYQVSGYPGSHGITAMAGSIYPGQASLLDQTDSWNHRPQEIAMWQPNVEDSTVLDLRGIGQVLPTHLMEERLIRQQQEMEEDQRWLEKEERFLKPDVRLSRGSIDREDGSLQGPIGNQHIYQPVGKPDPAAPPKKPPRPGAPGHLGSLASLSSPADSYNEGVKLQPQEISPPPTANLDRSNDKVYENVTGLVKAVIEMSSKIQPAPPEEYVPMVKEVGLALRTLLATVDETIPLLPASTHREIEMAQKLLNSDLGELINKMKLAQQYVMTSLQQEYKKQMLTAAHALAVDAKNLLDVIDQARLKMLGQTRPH
Follistatin (Homo sapiens), sequence (P19883 whole entry, looked up): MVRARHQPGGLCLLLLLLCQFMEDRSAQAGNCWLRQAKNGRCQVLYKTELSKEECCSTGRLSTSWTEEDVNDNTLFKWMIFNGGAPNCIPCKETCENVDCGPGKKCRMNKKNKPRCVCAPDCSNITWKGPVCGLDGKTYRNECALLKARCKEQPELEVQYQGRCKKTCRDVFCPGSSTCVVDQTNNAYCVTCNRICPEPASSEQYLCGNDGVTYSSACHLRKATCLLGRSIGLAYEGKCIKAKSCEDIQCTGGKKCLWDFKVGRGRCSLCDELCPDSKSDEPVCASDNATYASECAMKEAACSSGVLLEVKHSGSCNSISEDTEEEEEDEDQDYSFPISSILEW
Streptavidin (Streptomyces avidinii), sequence (P22629 whole entry, looked up): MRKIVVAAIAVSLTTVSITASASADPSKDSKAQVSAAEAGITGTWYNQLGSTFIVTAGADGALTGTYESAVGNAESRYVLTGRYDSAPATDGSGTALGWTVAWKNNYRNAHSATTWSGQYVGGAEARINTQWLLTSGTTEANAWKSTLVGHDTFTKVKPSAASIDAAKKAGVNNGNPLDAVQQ

Turning to `CCOC(=O)C[C@H]1[C@H](OC(=O)c2ccc(-c3ccccc3)cc2)[C@@H](NC(=O)C2CCCCC2)c2cc(OCCCO)ccc2N1C(=O)c1ccccc1`, the composite z-score in assay [1] worked out at 0.0672; in assay [2], 0.755; in assay [3], 0.559; in assay [4] it was 0.845; in assay [5], 0.461; in assay [6], 0.406. For the same molecule, the composite z-score in the assay on Lefty1 is 0.544; in assay [8], 0.207; in assay [10], 0.0722; in assay [15] it was 0.947; in [16], -0.133; with Torsin-1A (Homo sapiens) [17] it was -0.0488. For the same molecule, the composite z-score with Torsin-1A (Homo sapiens) [18] was determined as 0.221; in [19], 0.957. For the same molecule, the z-score was 0.0651 in [7]; 0.0421 (inactive) in assay [9]; -0.0788 (inactive) in assay [11]; -0.376 (inactive) in assay [12]; -0.0247 (inactive) in assay [13]; 0.178 (inactive) in assay [14].
For the molecule `CC(C)C[C@@H]1NC(=O)[C@H]2C[C@@H](C(=O)NCCCCCC[N+](C)(C)C)[C@@H](c3cccc(OCCO)c3)N2C1=O`, the composite z-score in assay [1] was 2.76; in assay [2] it was 0.381; in [3], 0.125; in assay [4], -1.08; in assay [5], 1.43; in assay [6], 1.01. The composite z-score is 0.691 in the assay with Lefty1; 0.432 in assay [8]; -0.0449 in assay [10]; -0.368 in [15]; 0.0855 in assay [16]; 0.126 with Torsin-1A (Homo sapiens) [17]. The composite z-score was 0.62 in the assay with Torsin-1A (Homo sapiens) [18] and 1.75 in [19]. For the same molecule, the z-score in assay [7] is -0.525; in assay [9], 0.579 (inactive); in assay [11] it was -0.192 (inactive); in [12] it was -0.616 (inactive); in assay [13] it was -0.256 (inactive); in [14], -0.139 (inactive).
`COc1ccc(C(O)C2C=CC3C(=O)N(c4ccccc4)C(=O)C3N2Nc2ccccc2)cc1OCc1ccccc1` (stereo not given): the composite z-score in assay [1] is 0.621; in assay [2], 1.24; in [3], 0.315; in assay [4] it was 0.942; in assay [5], 1.22; in [6], -0.132. For the same molecule, the composite z-score in the assay with Lefty1 is 0.788; in [8], 1.22; in [10], 0.302; in [15], 0.887; in [16] it was 0.185; with Torsin-1A (Homo sapiens) [17], 0.867. In addition, the composite z-score with Torsin-1A (Homo sapiens) [18] was determined as 0.887; in assay [19], 0.81. Moreover, the z-score is -0.0208 in assay [7]; -0.414 (inactive) in assay [9]; 0.197 (inactive) in assay [11]; -1.12 (inactive) in assay [12]; 0.0535 (inactive) in assay [13]; 0.414 (inactive) in assay [14].
On to `CO[C@H]1O[C@H](CO)[C@@H](OC(=O)Nc2ccc(C(F)(F)F)cc2)[C@H](OC(=O)Nc2ccc3c(c2)OCO3)[C@H]1OC(=O)Nc1ccc2c(c1)OCO2`, for which the composite z-score in assay [1] came out at 2.97; in assay [2], 1.17; in assay [3], 1.33; in assay [4], 0.806; in assay [5] it was 0.977; in [6], 0.395. Also, the composite z-score came out at 0.871 with Lefty1; 1.07 in assay [8]; 0.259 in assay [10]; 0.656 in [15]; 0.234 in assay [16]; 0.201 in the assay with Torsin-1A (Homo sapiens) [17]. Moreover, the composite z-score with Torsin-1A (Homo sapiens) [18] came to 0.746; in assay [19] it was 0.99. Besides, the z-score in assay [7] is -1.16; in assay [9] it was -7.72 (inactive); in assay [11], -4.23 (inactive); in assay [12], 0.558 (inactive); in assay [13], 1.54 (inactive); in [14] it was 1.38 (inactive).
For the molecule `O=C(NC1CC1)[C@@H]1c2ccccc2C(=O)N(Cc2ccccc2)[C@H]1c1ccc(CO)cc1`, the composite z-score in assay [1] was 0.522; in assay [2], 0.802; in assay [3], -0.747; in assay [4] it was 0.497; in assay [5], 0.665; in assay [6] it was 0.483. In addition, the composite z-score was 0.626 in the assay with Lefty1; 0.905 in [8]; 0.336 in assay [10]; -0.928 in [15]; 0.0111 in [16]; -0.892 with Torsin-1A (Homo sapiens) [17]. Besides, the composite z-score in the assay with Torsin-1A (Homo sapiens) [18] was -0.665; in assay [19], 0.443. Further, the z-score in assay [7] was 2.09; in assay [9], 0.017 (inactive); in [11], -0.878 (inactive); in [12], -0.55 (inactive); in assay [13], -0.825 (inactive); in assay [14], -1.22 (inactive).

Values taken from PubChem BioAssay.
